From publication PMC5700166 come the findings set out here.

For the assay, the target named is GST-Hu-p50 (Homo sapiens, UniProt P19838 7-356). The assay is described as follows: protein-binding microarray (PBM); PBM: ~300 nM protein, 6 mM HEPES pH 7.8, 80 mM KCl, 0.5 mM EDTA, 0.5 mM EGTA, 6% glycerol, 35 ng/ul poly-dIdC, 1% milk, 1 h, room temperature; Ap Aiptasia and Nv Nematostella (sea anemones) / Co Capsaspora / Aq Amphimedon (sponge) / Dm Drosophila / Hu human; RHD is the Rel homology domain; high values mean tight binding. The note with it: dsDNA, one strand shown.
Sequence of GST-Hu-p50 (P19838 7-356): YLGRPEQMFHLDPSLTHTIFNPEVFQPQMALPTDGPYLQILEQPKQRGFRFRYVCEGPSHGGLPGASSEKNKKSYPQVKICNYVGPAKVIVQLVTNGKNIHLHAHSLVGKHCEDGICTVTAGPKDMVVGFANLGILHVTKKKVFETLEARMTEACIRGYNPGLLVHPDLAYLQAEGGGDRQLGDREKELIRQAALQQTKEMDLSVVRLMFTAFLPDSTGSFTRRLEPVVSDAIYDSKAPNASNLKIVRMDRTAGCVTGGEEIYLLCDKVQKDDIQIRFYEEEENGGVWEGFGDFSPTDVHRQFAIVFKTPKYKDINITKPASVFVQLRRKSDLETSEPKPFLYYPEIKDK
“CCGATTAACATCAAAGGGAATTCTGATGTTAATCGGGTCTTGATTCGCTTGACGCTGCTG” had a binding signal of 4.99 z-score.

Turning to “CCGATTAACATCACCCACCGATTTGATGTTAATCGGGTCTTGATTCGCTTGACGCTGCTG”, the binding signal was 1.08 z-score.

Take “CCGATTAACATCAGGAAAGTTCCTGATGTTAATCGGGTCTTGATTCGCTTGACGCTGCTG”: the binding signal was determined as 1.06 z-score.

“CCGATTAACATCAGAGGTGCTTCTGATGTTAATCGGGTCTTGATTCGCTTGACGCTGCTG” displayed a binding signal of 1.84 z-score.

“CCGATTAACATCAATAATTTTCCTGATGTTAATCGGGTCTTGATTCGCTTGACGCTGCTG” registered a binding signal of 1.12 z-score.

On to “CCGATTAACATCAACCTTTCCCCTGATGTTAATCGGGTCTTGATTCGCTTGACGCTGCTG”, for which the binding signal stood at 4.06 z-score.

As for “CCGATTAACATCACATTTCCCCATGATGTTAATCGGGTCTTGATTCGCTTGACGCTGCTG”, the binding signal was 5.25 z-score.

“CCGATTAACATCAACATTTTCCCTGATGTTAATCGGGTCTTGATTCGCTTGACGCTGCTG” displayed a binding signal of 4.21 z-score.

“CCGATTAACATCACCCCAACCCCTGATGTTAATCGGGTCTTGATTCGCTTGACGCTGCTG” came in with a binding signal of 1.66 z-score.

Regarding “CCGATTAACATCACGGCAACCCCTGATGTTAATCGGGTCTTGATTCGCTTGACGCTGCTG”, the binding signal amounted to 1.19 z-score.

With “CCGATTAACATCAAAAAACTACCTGATGTTAATCGGGTCTTGATTCGCTTGACGCTGCTG”, the binding signal was determined as 4.32 z-score.

Take “CCGATTAACATCAGGGGAACCTATGATGTTAATCGGGTCTTGATTCGCTTGACGCTGCTG”: the binding signal came to 4.74 z-score.

“CCGATTAACATCAGGCATGCCCCTGATGTTAATCGGGTCTTGATTCGCTTGACGCTGCTG” came in with a binding signal of 1.89 z-score.

As for “CCGATTAACATCATACAAGGGAGTGATGTTAATCGGGTCTTGATTCGCTTGACGCTGCTG”, the binding signal was 1.09 z-score.

In turn, “CCGATTAACATCAGGGCAAAAAATGATGTTAATCGGGTCTTGATTCGCTTGACGCTGCTG” had a binding signal of 1.45 z-score.

On to “CCGATTAACATCAGGAATTGCCCTGATGTTAATCGGGTCTTGATTCGCTTGACGCTGCTG”, for which the binding signal is 1.09 z-score.

In the case of “CCGATTAACATCAAACTTTTCCCTGATGTTAATCGGGTCTTGATTCGCTTGACGCTGCTG”, the binding signal is 3.53 z-score.

Take “CCGATTAACATCAAAAAATTACCTGATGTTAATCGGGTCTTGATTCGCTTGACGCTGCTG”: the binding signal stood at 4.27 z-score.

Consider “CCGATTAACATCAGTAGTGGGGCTGATGTTAATCGGGTCTTGATTCGCTTGACGCTGCTG”, for which the binding signal was 1.09 z-score.

The sequence “CCGATTAACATCAGATTATCCCCTGATGTTAATCGGGTCTTGATTCGCTTGACGCTGCTG” registered a binding signal of 4.03 z-score.

On to “CCGATTAACATCAGAAATCCCAATGATGTTAATCGGGTCTTGATTCGCTTGACGCTGCTG”, for which the binding signal is 2.35 z-score.

The sequence “CCGATTAACATCACAAATTTCCCTGATGTTAATCGGGTCTTGATTCGCTTGACGCTGCTG” displayed a binding signal of 5.09 z-score.

With “CCGATTAACATCAGGTAACCCCATGATGTTAATCGGGTCTTGATTCGCTTGACGCTGCTG”, the binding signal is 1.35 z-score.

Sequence “CCGATTAACATCAATGGAATTCCTGATGTTAATCGGGTCTTGATTCGCTTGACGCTGCTG” returned a binding signal of 1.48 z-score.

“CCGATTAACATCACGGGGTTGCCTGATGTTAATCGGGTCTTGATTCGCTTGACGCTGCTG” yielded a binding signal of 1.21 z-score.

“CCGATTAACATCATTAATGACGGTGATGTTAATCGGGTCTTGATTCGCTTGACGCTGCTG” gave a binding signal of 1.09 z-score.

Consider “CCGATTAACATCACATACCCCCCTGATGTTAATCGGGTCTTGATTCGCTTGACGCTGCTG”, for which the binding signal was 3.68 z-score.

In turn, “CCGATTAACATCAATTTTTTCCCTGATGTTAATCGGGTCTTGATTCGCTTGACGCTGCTG” had a binding signal of 4.43 z-score.

In turn, “CCGATTAACATCACCGGAATTTCTGATGTTAATCGGGTCTTGATTCGCTTGACGCTGCTG” showed a binding signal of 2.22 z-score.

On to “CCGATTAACATCAAGGTATTTCCTGATGTTAATCGGGTCTTGATTCGCTTGACGCTGCTG”, for which the binding signal was found to be 1.29 z-score.

Take “CCGATTAACATCAGGGAAACTACTGATGTTAATCGGGTCTTGATTCGCTTGACGCTGCTG”: the binding signal was found to be 3.85 z-score.

Regarding “CCGATTAACATCACCTTTAGGAGTGATGTTAATCGGGTCTTGATTCGCTTGACGCTGCTG”, the binding signal was determined as 1.11 z-score.

For the sequence “CCGATTAACATCAGGAAAAACCATGATGTTAATCGGGTCTTGATTCGCTTGACGCTGCTG”, the binding signal worked out at 1.05 z-score.

On to “CCGATTAACATCAGGGGAAGAAATGATGTTAATCGGGTCTTGATTCGCTTGACGCTGCTG”, for which the binding signal worked out at 5.16 z-score.

In turn, “CCGATTAACATCAAGAGTTCCCCTGATGTTAATCGGGTCTTGATTCGCTTGACGCTGCTG” came in with a binding signal of 5.23 z-score.

Sequence “CCGATTAACATCACCATTATAGGTGATGTTAATCGGGTCTTGATTCGCTTGACGCTGCTG” showed a binding signal of 1.68 z-score.

As for “CCGATTAACATCAGGGATTCCACTGATGTTAATCGGGTCTTGATTCGCTTGACGCTGCTG”, the binding signal came out at 1.75 z-score.

Sequence “CCGATTAACATCAGGATTTTCCCTGATGTTAATCGGGTCTTGATTCGCTTGACGCTGCTG” displayed a binding signal of 5 z-score.

In the case of “CCGATTAACATCACAATTTTCCCTGATGTTAATCGGGTCTTGATTCGCTTGACGCTGCTG”, the binding signal came to 4.58 z-score.
